Source: PubChem BioAssay AID720519 (National Center for Advancing Translational Sciences (NCATS), 2013)
Results filed as inconclusive are left out. Unmarked numbers belong to inactive results. The call rests on the fitted dose curve; in most records, active means well fitted activation curve with a large enough effect; inconclusive means small, poorly fitted or top-dose-only effect; inactive means flat fitted curve, though single readings scatter.

assay: qHTS for Inhibitors of Cell Surface uPA Generation: Confirmatory Assay for Cherry-picked Compounds; details: cell surface uPA activity generation, qHTS confirmation; series mostly up to 115 µM; inhibition: at the top concentration; further: 0% is about no effect
Method in brief: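 RAW 264.7 cells at 4000/well, incubated overnight, then treated with compounds. After 24 h at 37 C, viability was read by ATPlite luminescence. An increase in signal indicates blocked uPA-dependent LF entry.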

SMILES | inhibition
CC(=O)c1ccc2c(c1)c1ccccc1n2CC(C)C | -0.0624%
Cc1ccc(NC2CCCN(C(=O)Cc3nonc3C)C2)cc1C (configuration not stated) | -0.6%
Cc1cccc(NC(=O)C2CCCN(S(=O)(=O)c3cccc4cccnc34)C2)c1 (configuration not stated) | -1.96%
CCC(=O)N1CCC(NC(=O)Nc2ccc(OC(F)(F)F)cc2)CC1 | -0.395%
O=C(COC(=O)Cn1cnc2ccccc21)NCc1ccc(F)cc1 | 0.451%
CCCN1CCN(C2CCCCC2NS(=O)(=O)c2ccc(Cl)cc2)CC1 (configuration not stated) | 11.2%
COc1ccc(OC)c(N2C(=O)CC(Cc3cc(C)cc(C)c3)C2=O)c1 (configuration not stated) | -2.59%
Cc1ccc(NC(=O)CS(=O)Cc2nc(-c3ccc(C)cc3)oc2C)cc1 (configuration not stated) | -2.57%
Cc1cc(COc2ccccc2)oc1C(=O)O | -1.25%
O=C(NCc1ccccn1)C1CCN(C(=O)c2cc3sccc3n2Cc2ccc(F)cc2)CC1 | -2.71%
Cc1nc2ccc(Br)cn2c1C(=O)N/N=C\c1ccccc1Cl | 0.471%
COc1ccc(C(=O)N2CCN(c3ccc(C(C)=O)cc3)CC2)cc1S(=O)(=O)N1CCCC1 | -2.44%
O=C(Nc1ccc(Cl)cc1)Nc1nnc(-c2ccncc2)s1 | -3.24%
Cc1cc(C)c(NC(=O)Cn2nnc(C(=O)NCc3ccc4c(c3)OCO4)c2N)c(C)c1 | 3.61%
O=C(COc1ccccc1F)NCC(c1ccc(F)cc1)N1CCOCC1 (configuration not stated) | -0.649%
COc1cccc(NC(=O)CN(C)C(=O)c2csc3c2CCCC3)c1 | 2.11%
CC(C)CNC(=O)COC(=O)CCC(=O)c1cccs1 | -0.888%
O=C(Nc1ccc(N2CCOCC2)cc1)c1ccc(Cl)c(S(=O)(=O)N2CCCC2)c1 | -1.76%
CC(NC(=O)NC1CCCCC1)C(c1cccs1)N1CCN(C)CC1 (configuration not stated) | 1.87%
COC(=O)Cc1c(C)c2ccc(OCC(=O)N3CCCC(C)C3)c(C)c2oc1=O (configuration not stated) | -2.44%
COc1ccc(C)cc1NC(=O)NNC(=O)C1CCC(C(C)(C)C)CC1 (configuration not stated) | -3.28%
CC1CCC(NC(=O)c2nn(C)c3c2CS(=O)(=O)c2ccccc2-3)CC1 (configuration not stated) | -2.66%
